FLuc modulator: qHTS profiling assay for firefly luciferase inhibitor/activator using purifed enzyme and Km concentrations of substrates (counterscreen for miR-21 project); Potency, µM (highest dose often 57.5 µM), inactives show top-dose activity change, negative = inhibition, usual class: inhibitors; 6.9% of 360,000 active; Luciferin 4-monooxygenase (Photinus pyralis), P08659; purified FLuc, Km substrates, luminescence inhibition;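 further: plate controls were vehicle for no effect and reference inhibitor for full effect; nearly all actives have a fitted effect of over 55% in size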
Target sequence (P08659 whole entry, looked up): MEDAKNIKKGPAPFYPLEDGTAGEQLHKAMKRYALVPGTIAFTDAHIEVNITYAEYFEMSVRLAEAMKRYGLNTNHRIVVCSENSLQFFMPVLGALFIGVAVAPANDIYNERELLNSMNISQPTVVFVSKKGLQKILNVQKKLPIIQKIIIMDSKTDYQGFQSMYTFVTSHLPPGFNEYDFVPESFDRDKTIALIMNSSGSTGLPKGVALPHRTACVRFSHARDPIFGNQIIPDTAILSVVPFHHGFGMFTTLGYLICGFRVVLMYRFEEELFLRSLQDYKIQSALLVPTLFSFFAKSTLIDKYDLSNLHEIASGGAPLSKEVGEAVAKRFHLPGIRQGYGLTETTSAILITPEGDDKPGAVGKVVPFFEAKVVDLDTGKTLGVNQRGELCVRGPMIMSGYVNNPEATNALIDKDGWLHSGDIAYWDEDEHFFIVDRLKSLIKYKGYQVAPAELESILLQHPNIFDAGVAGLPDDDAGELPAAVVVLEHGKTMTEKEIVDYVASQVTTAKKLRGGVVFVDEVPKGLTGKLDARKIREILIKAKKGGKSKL
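Purified P. pyralis luciferase (10nM final) with 10uM D-luciferin and 10uM ATP (Km levels) in 50mM Tris acetate pH 7.5, 10mM Mg acetate, 0.01% Tween-20, 0.05% BSA; qHTS 6-point titration, ~60 µM downward; luminescence read.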
ELG1 genotoxic: qHTS screen for small molecules that induce genotoxicity in human embryonic kidney (HEK293T) cells expressing luciferase-tagged ELG1; HEK293T ELG1-luciferase reporter, luminescence, 16 h; Potency, µM (doses to about 46 µM), without a hit: at the highest dose activity change, positive = activation, most hits filed as activators; 1.3% of 330,000 active; further: % of control where 0% means no effect; nearly all actives have a fitted effect of over 60% in size
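Reporter readout depends on ELG1 protein level, which increases with genetic stress. After 16 hr compound exposure at 37 °C, luciferase activity was quantified using ONE-Glo.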
NPC1 prom act: qHTS Assay for NPC1 Promoter Activators. Potency, µM (series often up to 9.22 µM), without a hit: at the highest dose activation, hits mostly activators. 2.4% of 320,000 active. Huh7 NPC1 promoter luciferase reporter, 24 h; further: % of control where 0% means no effect; nearly all actives have a fitted effect of over 60% in size
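Readout is luciferase luminescence, reflecting NPC1 promoter activation in stably transfected Huh7 cells after 24 h compound exposure at 37 °C in reduced-serum medium with 10% FBS.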
Rab9 promoter act: qHTS Assay for Rab9 Promoter Activators; 2.8% of 320,000 active; Huh7 Rab9 promoter-luciferase reporter, luminescence, 24 h; Potency, µM (doses to about 9.22 µM), inactives show top-dose activation, negative = inhibition, most hits filed as activators; further: % of control where 0% means no effect; nearly all actives have a fitted effect of over 60% in size
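Huh7 cells stably carrying Rab9 promoter–luciferase reporter, plated 1500 cells/well, compound added after 2 h and incubated 24 h at 37 °C; luciferase luminescence then read after 10 min with detection reagent.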
KinaseGlo FLuc: Counterscreen for Luciferase (Kinase-Glo TM) Inhibition. Luciferin 4-monooxygenase (Photuris pensylvanica), Q27757. Kinase-Glo luciferase, ATP luminescence, 8 min. Potency, µM (titrated, usually from 38.3 µM), without a hit: at the highest dose activity change, negative = inhibition, usual class: inhibitors. 0.28% of 200,000 active. AID 1379, 2008; further: on the % scale 0 is the no-effect control and ±100 the full control effect; nearly all actives have a fitted effect of over 60% in size
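Kinase-Glo luciferase light output from ATP and luciferin was measured with 10 uM ATP, within the enzyme's linear range. Buffer: 50 mM imidazole pH 7.2, 50 mM KCl, 7 mM MgCl2, 0.01% Tween 20, 0.05% BSA; luminescence read after 8 min at ambient temperature.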
SMN2 splice enh: qHTS Assay for Enhancers of SMN2 Splice Variant Expression | Potency, µM (series often up to 46.1 µM), without a hit: at the top dose activity change, positive = activation, most hits filed as activators | 2.8% of 210,000 active | HEK293 SMN2-luciferase splicing reporter, luminescence, 30-36 h; further: % of control where 0% means no effect; nearly all actives have a fitted effect of over 55% in size
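qHTS luciferase splicing reporter: luminescence rises when SMN2 exon 7 is included in transfected HEK293 cells. Compound exposure lasted 30-36 h at 37C, with 4.5 mM final sodium butyrate as control, followed by a ONE-Glo read.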
An asterisk follows results filed as active; ? = inconclusive; / = no result shown. Only some compounds are listed: those with a hit (about 7.3% of all), similar ones and a draw of the others. The call rests on the fitted dose curve; in most records, active means well fitted curve in the direction sought with a large enough effect; inconclusive means small, poorly fitted or top-dose-only effect, or another doubt; inactive means no such curve, though single readings can be large; an effect the other way counts as inactive or inconclusive. Potency means the concentration at half of the fitted maximal effect.

SMILES	FLuc modulator	ELG1 genotoxic	NPC1 prom act	Rab9 promoter act	KinaseGlo FLuc	SMN2 splice enh
O=C(N/N=C/c1ccc(Cl)cc1Cl)c1ccc2nc[nH]c2c1	9.5µM*	18%	8%	24%	/	/
COc1ccc(C/C(C)=N/NC(=S)Nc2ccc(C(C)C)cc2)cc1	?	-1%	0%	-3%	0%	-21%
CCOc1ccc(NC(=O)c2ccc(NC(=O)COC(=O)Cc3ccc(OC)cc3)cc2)cc1	0%	?	3.5µM*	2.5µM*	0%	11µM*
COc1ccc(-c2csc(NNC3=NCCCCC3)n2)cc1	?	-1%	0%	15%	1%	-2%
CCOC(=O)c1c(C)[nH]c(C2=NNC(=Nc3ccccc3)SC2)c1C	12µM*	-6%	?	2.5µM*	/	/
Cc1ccccc1NC(=O)c1ccc2c(c1)N(C)CCS2	11µM*	?	?	?	/	/
Cc1cc(C)c(NC(=O)Nc2ccccc2)c(C)n1	-1%	4%	-2%	-7%	/	/
CN1CCN(C(c2cccc(Cl)c2)c2ccccc2Cl)CC1 (stereo not given)	8%	-7%	0%	0%	-3%	-44%
Cc1ccc(NC(=O)c2ccc(NC(=O)C3CCCCC3C(=O)O)cc2)cc1 (stereo not given)	17µM*	11%	-3%	-1%	/	/
CCn1c(SCC(=O)c2ccc(O)c(O)c2)nnc1-c1ccccc1OC	-17%	0%	-1%	-1%	-3%	5%
Cc1ccc(-c2nc3ccccc3[nH]2)cc1NC(=O)c1ccco1	15µM*	24%	12%	11%	-3%	/
CCOC(=O)c1c(C)[nH]c(C2=NNC(=Nc3ccc(OCC)cc3)SC2)c1C	?	-5%	1%	-7%	-1%	-33%
COc1cccc(OCc2cc(C(=O)N(C)CCOc3ccc(C)cc3)no2)c1	13µM*	?	3.5µM*	2.8µM*	/	/
COC(=O)c1cc(Cl)c(NC(=O)/C=C/c2ccc(Cl)cc2Cl)cc1OC	-20%	?	13%	0%	0%	-7%
C/C(=N/NC(=O)c1ccc(Br)s1)c1cccnc1	15µM*	11%	28%	?	/	/
O=C(COc1ccc(Cl)cc1[N+](=O)[O-])N/N=C/c1cccs1	?	0%	-2%	0%	4%	-3%
COCCCNC(=S)NNC(=O)c1cc(-c2ccncc2)nc2ccccc12	8.5µM*	8%	-1%	0%	/	/
COc1ccc(Nc2ncnc3c2cnn3-c2ccc(C)cc2)cc1Cl	24µM*	/	/	/	/	/
CCNC(=S)NNC(=O)CCc1nc2cc(Cl)ccc2n(Cc2ccccc2)c1=O	-1%	1%	-1%	-2%	/	/
Fc1ccc(-c2csc(Nc3ccccn3)n2)c(F)c1	0.6µM*	?	1.6µM*	2.8µM*	/	/
S=C(Nc1ccccc1)c1nc2ccccc2s1	?	?	?	2.5µM*	-8%	11µM*
CCc1nnc(NC(=O)C2CCN(C(=O)c3ccco3)CC2)s1	-3%	16%	2%	-1%	/	/
Nc1nc(-c2cc3ccccc3o2)cs1	4.3µM*	?	2.2µM*	2µM*	/	/
CC1(C)Cc2nc3sc4c(SCC(=O)O)ncnc4c3cc2CO1	0.38µM*	5%	?	?	/	/
CNCc1c(OCc2ccccc2)ccc2ccccc12	3%	-15%	3%	-3%	/	/
Cc1cc(-c2ccc(Cl)cc2)c2cnn(C(C)C)c2n1	?	-3%	3%	1%	/	/
